Measured values published in ChEMBL document CHEMBL3988442, “University of Dundee, Small-Polar-MMV Screening Library” (2021).
Out of some 69,000 compounds screened, about 950 (1.4%) showed an effect of 50% or more. What follows is part of a selection rich in strong results, with near analogues and random picks from the rest.

Each molecule was assayed on Mycobacterium tuberculosis (assay: Cornell M. t heat shock assay; also: in the data most compounds retested in dose-response had high values).
Type: functional, organism-based
Set-up: dose or concentration left out as unconfirmed

Row | Compound | Percent Effect
1 | Cc1cccc(CN2CCC3(CCN(c4ncccn4)C3)C2=O)c1 (centres undefined) | -17.59%
2 | Cc1ccc(N2CC[C@H]3C[C@@H](C(=O)N4CCOCC4)O[C@H]3C2)nn1.O=C(O)C(F)(F)F | 9.789%
3 | O=C(C[S+]([O-])Cc1cccc(Cl)c1)NC1CCCC1 (centres undefined) | -6.776%
4 | Cc1cccc(N2CC[C@@H]3CN(C(=O)c4ccco4)CCO[C@@H]3C2)n1.O=C(O)C(F)(F)F | 6.087%
5 | Cc1ccc(CN2CCO[C@H]3[C@H](OCc4cccnc4)CC[C@@H]32)o1.O=C(O)C(F)(F)F.O=C(O)C(F)(F)F | 17.99%
6 | CN(C)CC1CSCCCN1C(=O)c1ccsc1 (centres undefined) | -29.65%
7 | O=C(Cc1ccccn1)N1CCN2C[C@H](Oc3cccc(F)c3)C[C@H]2C1.O=C(O)C(F)(F)F.O=C(O)C(F)(F)F | -12.23%
8 | CCOC(=O)NCc1nn(CCN2CCCC2)c(=O)c2ccccc12 | 74.86%
9 | Cc1cnccc1NC(=O)CCc1ccsc1 | -21.59%
10 | COC1CN(C(=O)COC(C)=O)CCC(=O)N(C)c2ccccc21 (centres undefined) | 45.97%
11 | CC(=O)Nc1nc(CN2CCCC2Cn2cncn2)cs1 (centres undefined) | -13%
12 | O=S(=O)(CCc1ccccc1)Cc1nc(C2CC2)no1 | 59.77%
13 | CCCC1CN(CCOc2ccccc2)C(=O)c2cccnc2O1 (centres undefined) | -5.894%
14 | COC1CN(C(=O)CC(C)C)CCC(=O)N(C)c2ccccc21 (centres undefined) | 33.11%
15 | CN(Cc1ccsc1)c1nc(-c2ccccn2)nc2c1CCNCC2 | 90.45%
16 | O=C(NC1CC1)c1cn(C2CCN(c3cc(C4CC4)ncn3)CC2)nn1 | 61.79%
17 | COc1ncc(CN2CCCC(c3[nH]ncc3S(C)(=O)=O)C2)cn1 (centres undefined) | -20.65%
18 | Cc1ccc2c(c1)OCCCC2NCc1nccn1CC(C)C (centres undefined) | 101.9%
19 | CC(=O)N1CCCC1c1cccc(Cc2ccccc2F)n1 (centres undefined) | -21.24%
20 | CCN(CC)c1ccc(NS(=O)(=O)c2cccnc2)cn1 | 61.96%
21 | Cn1ncc2c(NCCC34CCCN3CCC4)nc(C3CCCC3)nc21 | 90.62%
22 | CCc1nnc2n1CCN(Cc1ncc(-c3ccccc3)o1)C2 | 76.57%
23 | CCn1nc(C)c(-c2cncn2Cc2ccccc2CN(C)C)c1C.Cl | 2.066%

Row | Compound | Percent Effect
24 | CCN1CC(O)CN(C(=O)c2cccc(C(F)(F)F)c2)CC1=O (centres undefined) | 31.6%
25 | CCN1Cc2cc(F)ccc2N(C(C)=O)CCC1=O | 51.48%
26 | COCCN(Cc1ccccn1)Cc1sccc1C | -13.89%
27 | NC1(c2nc(-c3cccs3)cc(=O)[nH]2)CCCCC1 | -38.51%
28 | COc1cccc2c(C)c(C(=O)N3CCNCC3C(N)=O)[nH]c12.Cl (centres undefined) | -6.521%
29 | COCc1ccc(CN2CCC(O)(Cn3ccc4ncccc43)CC2)o1.Cl | -9.994%
30 | O=C(O)C(F)(F)F.O=C(c1ccc(F)cc1)N1CCC2(CCCN2CC2CC2)CC1 | -17.36%
31 | Cl.O=C(c1ccccc1)N1CCC2(CC1)CNc1c(F)cccc12 | 9.544%
32 | O=C(O)C(F)(F)F.O=C(O)C(F)(F)F.c1ccc(N2CC[C@H](OCC3CC3)[C@@H]2Cc2cccnc2)nc1 | 14.43%
33 | Cc1sc2nc(CCN)nc(N3CCN(S(C)(=O)=O)CC3)c2c1C | 12.46%
34 | CCc1ccccc1-n1cc(O)c(C(=O)N2CCCCC2)n1 | 56%
35 | CNc1nc(C)cc(NCc2cc(C)cc3c(C)c(C)[nH]c23)n1 | 64.43%
36 | CCC1CN(C(=O)c2csc3nc(-c4ccc(Cl)cc4)cn23)CCN1 (centres undefined) | 59.48%
37 | Cn1cc(CN2CCCC23CCN(C(=O)c2ccccc2)CC3)cn1.O=C(O)C(F)(F)F | -27.87%
38 | Cc1ccc(CN2CCC3(C2)C(=O)N(CC2CC2)c2ccccc23)s1.O=C(O)C(F)(F)F (centres undefined) | 22.05%
39 | Cc1nc(CN2CCOCC3(CCN(c4ccccn4)C3)C2)cs1.O=C(O)C(F)(F)F.O=C(O)C(F)(F)F (centres undefined) | -41.64%
40 | O=C(O)C(F)(F)F.O=c1cc(CNS(=O)(=O)C2CC2)nc2n1CCCN(CC1CC1)C2 | 21.63%
41 | CC(=O)OC1CN(c2nc3c(C)cccc3s2)C1 | -13.72%
42 | Cc1ccc(N2CCO[C@H]3CN(Cc4ccoc4)C[C@H]32)nn1.O=C(O)C(F)(F)F.O=C(O)C(F)(F)F | -23.95%
43 | Cc1cc(NCc2cccnc2)n2nc(C)cc2n1 | 1.456%
44 | Cc1nc(C(Cc2ccsc2)NC(=O)CCN2CCOCC2)sc1C (centres undefined) | 3.097%
45 | Cc1cc(Cl)ccc1-n1ncc(C(=O)N(C)CCc2ccccn2)c1N | 67.07%
46 | CN(Cc1ccnc2ccccc12)C1CCS(=O)(=O)C1.O=C(O)CC(O)(CC(=O)O)C(=O)O (centres undefined) | 6.818%

Row | Compound | Percent Effect
47 | Cc1csc(C(Cc2ccsc2)NC(=O)CN(C)Cc2cccnc2)n1.Cl (centres undefined) | -9.769%
48 | Cc1ccc(N2CCO[C@H]3CN(Cc4ccc(F)cc4)C[C@H]32)nn1.O=C(O)C(F)(F)F.O=C(O)C(F)(F)F | -13.42%
49 | OCc1csc(N2CCCC(COc3cccc(F)c3)C2)n1 (centres undefined) | -18.57%
50 | OCC1CCCN1c1cc(N2CCN(c3ccccn3)CC2)ncn1 (centres undefined) | 0.3449%
51 | CN(C)CCNC(=O)c1ccc2ccc(N(C)CC3CC3)n2c1 | -34.83%
52 | Cc1nc(NCc2noc(C3CCCO3)n2)c2sccc2n1 (centres undefined) | -5.869%
53 | COc1ncc(-c2cc(NCCN(C)C)nc3[nH]ccc23)c(OC)n1 | -24.47%
54 | Cl.FC(F)(F)c1ccc(-c2cnc(C3CCCN3)cn2)cc1 (centres undefined) | -8.787%
55 | CSCC[C@@H](CO)Nc1nc(-c2ccccn2)nc2c1c(C)nn2C | 63.32%
56 | CCC(=O)N1CCc2[nH]cnc2C12CCN(C(=O)c1snnc1C)CC2 | -5.563%
57 | CCc1nc(CN2CCCN(C(=O)COCC3CC3)CC2)cs1 | 155.1%
58 | CN(C)C(C)(C)CNC(=O)C(C)(C)c1ccccc1F | 97.79%
59 | CCCc1cc(=O)[nH]c(-c2cccc(CN3CCN4CCCC4C3)c2)n1 (centres undefined) | 0.7345%
60 | CCOCCNc1nc(-c2ccncc2)nc2c1CCNCC2 | -10.32%
61 | O=C(Nc1cnccn1)[C@@H]1CC[C@@H]2[C@@H](CCN2Cc2nccs2)O1.O=C(O)C(F)(F)F | 0.9525%
62 | CCOC(=O)C(C)Nc1cccc(COCc2ccco2)c1 (centres undefined) | 104.6%
63 | CC(=O)N1[C@H](CN(C)C)C[C@@H]2CN(C(=O)c3cccn3C)CC[C@@H]21.O=C(O)C(F)(F)F | -10.3%
64 | COc1cc(CNCc2ccnc(N3CCCC3)c2)cc(OC)c1.Cl | 5.029%
65 | COCCN1CCC(C)(c2cc(O)[nH]n2)CC1 | -2.336%
66 | Cn1cc(N2CC3(CCN(CC4CCC4)CC3)OCC2=O)cn1.O=C(O)C(F)(F)F | 10.75%
67 | CN1CCN(CC2CC2)C(=O)C12CCN(C(=O)CC(F)(F)F)CC2.O=C(O)C(F)(F)F | 5.441%
68 | COc1cc(NCC(c2ccccn2)N(C)C)ncn1 (centres undefined) | 7.48%
69 | Cc1cc(NCc2cccc(C#N)c2)ccc1Br | -0.9935%

Row | Compound | Percent Effect
70 | O=C(C1NCCc2[nH]cnc21)N1CCC2(C=Cc3ccccc32)CC1 (centres undefined) | 4.298%
71 | CC[C@H]1CN2CC[C@H]1C[C@@H]2CNC(=O)Nc1ccc(Br)cc1 | 4.849%
72 | CCN1CCCc2cc(-c3cncn3C(C)CN3CCOCC3)ccc21.Cl (centres undefined) | -27.45%
73 | Cn1cc(C2COC3(CCN(C(=O)Cc4ccccc4)CC3)C2)cn1 (centres undefined) | 32.13%
74 | CC(NC(=O)NCCCN1CCCC1)c1nncn1C (centres undefined) | -5.961%
75 | Cc1cccc(OCCCNC(=O)Cn2ccc(C)cc2=O)c1 | 9.396%
76 | Cc1cnc(CNC(=O)[C@@]23CCO[C@@H]2CCN(c2ncccn2)C3)cn1 | 39.63%
77 | Cn1cc(-c2cnc(N3CCOCC3)nc2)cc1C(=O)NCCO.O=C(O)C(F)(F)F | 10.75%
78 | COc1ccccc1C1CCN(c2ccc3cc[nH]c3n2)CC1 | -1.592%
79 | CC(C)N(C)C[C@H]1C[C@@H]2CN(Cc3ccco3)C[C@@H]2O1.O=C(O)C(F)(F)F.O=C(O)C(F)(F)F | -4.4%
80 | COc1cccc(CNC2CCc3ccc(C)cc32)n1 (centres undefined) | 6.41%
81 | c1csc(-c2nc(CNCCn3cccn3)cs2)c1 | 10.7%
82 | CC(C)CN1C[C@H]2CCN(Cc3cccnc3)CC[C@H]2S1(=O)=O.O=C(O)C(F)(F)F.O=C(O)C(F)(F)F | -7.462%
83 | CC(C)c1nnc2n1CC(CNCc1cccnc1)CC2 (centres undefined) | -38.13%
84 | Cc1nccn1-c1cccc(C2CCCN2)n1.Cl (centres undefined) | -11.58%
85 | CNc1cc(CCNC(=O)CC(C)C)nc(-c2ccccn2)n1 | 36.61%
86 | Cc1ccc(C(=O)N2C[C@@H]3OCCN(CCN4CCCC4)[C@@H]3C2)cn1.O=C(O)C(F)(F)F | 8.47%
87 | COc1cccc(S(=O)(=O)NC(=O)CC2CCCC2)c1 | 1.853%
88 | Cc1cnn(CC(C)NCc2csc(-c3ncccn3)n2)c1 (centres undefined) | 10.59%
89 | CCN1CCC(CC(=O)NCC(O)c2cccc(OC)c2)CC1 (centres undefined) | 93.38%
